DAGLB inh: DAGLB lipase inhibitors, primary screen, biochemical, fluorescence, HTS; Diacylglycerol lipase-beta (Homo sapiens), Q8NCG7; HEK293T DAGLB membrane lysate, EnzChek fluorogenic substrate; inhibition, % at 5.17 µM; 340,000 tested, 0.059% active; AID 504411, 2011; in the data active means inhibition above about 34%
Myeloid diff 2: induction of myeloid progenitor differentiation, primary screen, cell-based, flow cytometry, MLPCN library. ER-HoxA9 myeloid progenitors, lysozyme-GFP differentiation. calls only at 10 µM. 360,000 tested, 1% active;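 active means normalized GFP-positive differentiation at or above the plate's own cutoff, the solvent-only control mean plus 3 SD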;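 further: cells exposed to compound for four days before flow analysis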
H9c2 protect: cardioprotection against H2O2-induced cell death, primary screen, uHTS, H9c2 cells, ATPLite luminescence; H9c2 cardiomyocytes, H2O2 injury protection, 2 h; protection from H2O2 cell death, % at 20 µM; 360,000 tested, 0.63% active; AID 588492, 2011;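 active means compounds giving at least 50% protection of heart cells from peroxide-induced death in the single-dose screen, raw or plate-pattern-corrected value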
ABHD5-PLIN5 inh: ABHD5-PLIN5 interaction inhibitors, primary screen, cell lysate, split luciferase complementation, luminescence; AID 602281, 2012; 360,000 tested, 0.78% active; Perilipin-5 (Homo sapiens) + 1-acylglycerol-3-phosphate O-acyltransferase ABHD5 (Homo …; inhibition, % at 4 µM; Split G. princeps luciferase complementation, 4 h;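 active means inhibition above the mean inhibition across every tested compound plus 3 SD, cut at about 22% in these data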
sPLA2-III inh: human group III sPLA2 inhibitors, primary screen, biochemical, QFRET, BODIPY PC-A2 liposome substrate. QFRET BODIPY PC-A2 liposome hydrolysis, fluorescence. inhibition, % at 12.2 µM. 370,000 tested, 0.56% active;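 active means inhibition above mean plus 3 SD of compounds lying within the high and low control bounds, cut at about 19% in these data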
Rtt109 Vps75: inhibitors of C. albicans Rtt109/Vps75 HAT, primary screen, biochemical, ThioGlo CoA-SH fluorescence, plate reader; Histone acetyltransferase RTT109 (Candida albicans (strain SC5314 / ATCC MYA-2876)), …; purified Rtt109/Vps75, 4 h; inhibition, % at 34.9 µM; 330,000 tested, 0.16% active; AID 540336, 2011;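 active means inhibition of at least 50% in every replicate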
Large screens that a line does not name were inactive. A selection: hits, their analogues and other compounds. The true share with any hit is near 2.9%.

CCOC(=O)N1CCC(n2c(SCC(=O)N3CCC(C)CC3)nc3ccccc3c2=O)CC1	H9c2 protect 67
CCCn1c(=O)c(C(=O)NCCc2ccc(Cl)cc2)c(O)c2ccccc21	H9c2 protect 53.6
COc1cc(S(=O)(=O)n2nc(C)cc2C)c(OC)cc1Cl	Rtt109 Vps75 65
CCNC(=O)N(C)C[C@H]1N[C@@](Cc2ccccc2)(C(=O)OC)[C@H]2C(=O)N(C)C(=O)[C@@H]12	none
COc1cc(C(=O)N/N=C/c2ccc(OC(=O)c3ccccc3Cl)c(OC)c2)ccc1O	Myeloid diff 2 inconclusive, H9c2 protect 65.8 (no result: sPLA2-III inh)
COc1ccccc1-c1ccc(/C=C2/C=C(C)OC2=O)o1	ABHD5-PLIN5 inh 22.6
COc1cc2cc(c1Cl)N(C)C(=O)CC(OC(=O)C(C)N(C)C(C)=O)C1(C)OC1C(C)C1CC(O)(NC(=O)O1)C(OC)C=CC=C(C)C2 (centres undefined)	none (no result: Myeloid diff 2)
O=S1(=O)CC(O)C(NCc2cccnc2)C1 (centres undefined)	Rtt109 Vps75 65.0
O=S(=O)(c1ccccc1)N1CCN(c2cc(-c3ccccc3)nc3ncnn23)CC1	Myeloid diff 2 active
O=S(=O)(c1ccc(F)cc1)N1CCN(S(=O)(=O)c2cc(F)ccc2F)CC1	none
CC(C)C[C@H]1CN([C@@H](Cc2ccccc2)CN2CCC[C@H]2CN2C(=O)C(=O)NC[C@@H]2Cc2ccc(O)cc2)C(=O)C(=O)N1CC1CCCCCC1	none (no result: DAGLB inh, H9c2 protect, Rtt109 Vps75)
CCOC(=O)Cc1nn2c(=O)cc(C)nc2s1	Myeloid diff 2 active
O=c1c2ccccc2sn1-c1cccc(Cl)c1	none (no result: Rtt109 Vps75)
COc1ccccc1N(C(=O)c1snc(C(N)=O)c1N)C(C(=O)NCc1ccccc1)c1ccc(C)o1 (centres undefined)	none
CCn1c(-c2ccc(C(C)(C)C)cc2)n[nH]c1=S	none
CC(C)OC(=O)C(C)Nc1ccc(F)c(Cl)c1 (centres undefined)	none
Cc1c(NS(=O)(=O)c2ccc(C(=O)N(C)Cc3cccc(Cl)c3Cl)cc2)c(=O)n(-c2ccccc2)n1C	none
CC(=NO)C1CCC2C3CCC4CC(=NO)CCC4(C)C3C(C)(O)CC12C (centres undefined)	H9c2 protect 60
Cc1ccc(-n2cc(CN3CCC(CO)(Cc4ccccc4)CC3)cn2)cc1	none (no result: DAGLB inh, Myeloid diff 2, H9c2 protect, ABHD5-PLIN5 inh, Rtt109 Vps75)
CCc1cccc(NC(=O)C2CCCN(c3ncnc4c3nc3n4CCCCC3)C2)c1 (centres undefined)	Rtt109 Vps75 87.3
COc1ccc(NC(=O)/C(Cl)=C(/Cl)S(=O)(=O)Cc2ccccc2)cn1	Myeloid diff 2 inconclusive, ABHD5-PLIN5 inh 48.7
CCC1=[N+](C)c2cccc3cccc(c23)N1C	Myeloid diff 2 active
Cc1onc(-c2ccccc2)c1C(=O)NCc1ccc(F)cc1	none
O=C(Cn1c(=O)n(Cc2ccc3c(c2)OCO3)c(=O)c2ccccc21)N1CCCc2ccccc21	none
CC12CCC(C(=O)N3CCCCCC3)(OC1=O)C2(C)C (centres undefined)	none
O=C(O)c1nn(CC(=O)N2CCN(c3ccccc3)CC2)c(=O)c2ccccc12	H9c2 protect 66.3
O=C(CCN1CCN(c2ccccc2)CC1)N/N=C/c1ccccc1O	H9c2 protect 55.1
Cc1nnc(NC(=O)CSc2nnc(C)c(=O)n2N)s1	none
CC(/C=N/NC(=O)c1nnn(-c2nonc2N)c1CN1CCCCC1)=C\c1ccccc1	none
Cc1nn(CC(=O)NCc2cccnc2)c(C)c1[N+](=O)[O-]	Rtt109 Vps75 68.2
CC(=O)c1c(N2CCN(C(=O)C3CCCO3)CC2)nc(=S)n(-c2ccccc2)c1C (centres undefined)	none (no result: Rtt109 Vps75)
COc1ccc2c(c1)OC[C@H]1[C@H]2N2C(=O)c3ccc(F)cc3NC(=O)[C@@]2(C)[C@H]1c1ccccc1	sPLA2-III inh 38.2
COC(=O)c1cc(NC(=O)Nc2cc(OC)ccc2OC)cc(C(=O)OC)c1	H9c2 protect 53.5
Cc1ccc(CN2CCCCC(NC(=O)c3ccc4ccccc4c3)C2=O)cc1 (centres undefined)	none (no result: DAGLB inh, Myeloid diff 2, H9c2 protect, ABHD5-PLIN5 inh, Rtt109 Vps75)
COc1ccc(-c2cc(=O)c3ccc(O)cc3o2)cc1OC	none (no result: DAGLB inh, Rtt109 Vps75)
COc1ccc(CCn2c(=O)c3cccnc3n(Cc3ccc([N+](=O)[O-])cc3)c2=O)cc1OC	H9c2 protect 55.7 (no result: Rtt109 Vps75)
CN(C)Cc1ccc(-c2nc3cccc4c3n2CCNC4=O)cc1	H9c2 protect 53.1
